Screening data (PubChem)
This is a sample that favours compounds with a hit; in the whole collection about 1.6% have one here.
EphB4 ephrin blk: antagonists of human EphB4-ephrin-B2 interaction; P54760; hit rate 0.15% among 97,000; EphB4 LBD / TNYL-RAW-Alexa532 peptide, fluorescence polarization; inhibition, % at 7 µM;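 active means inhibition above the screen-wide mean inhibition plus 3 SD, cut at about 15% in these data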
sEH activator: activators of human soluble epoxide hydrolase; P34913; purified human sEH enzymatic activity, activator screen; activation, % at 2 µM; hit rate 0.04% among 91,000; in the data active means activation above about 37%
sEH inh: soluble epoxide hydrolase (human) inhibition; P34913; inhibition, % at 2 µM; hit rate 0.34% among 91,000; recombinant human sEH enzymatic activity assay; AID 707; in the data active means inhibition above about 80%
PLAP act: activates human placental alkaline phosphatase; P05187; purified PLAP enzyme, luminescent substrate read-out; hits give high values; activation fold at 20 µM; hit rate 1.2% among 96,000; AID 696; in the data active means activation fold above about 2
LYP inh 2: blocks human PTPN22 phosphatase activity. Q9Y2R2. recombinant LYP catalytic domain, DiFMUP fluorescence. inhibition, % at 2 µM. hit rate 0.21% among 96,000. AID 640;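 active means inhibition at 2 µM at or above a set limit, the screen mean plus 3 SD, cut at about 24% in these data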
Target sequence (Q9Y2R2 whole entry, looked up, the tested form may be a part): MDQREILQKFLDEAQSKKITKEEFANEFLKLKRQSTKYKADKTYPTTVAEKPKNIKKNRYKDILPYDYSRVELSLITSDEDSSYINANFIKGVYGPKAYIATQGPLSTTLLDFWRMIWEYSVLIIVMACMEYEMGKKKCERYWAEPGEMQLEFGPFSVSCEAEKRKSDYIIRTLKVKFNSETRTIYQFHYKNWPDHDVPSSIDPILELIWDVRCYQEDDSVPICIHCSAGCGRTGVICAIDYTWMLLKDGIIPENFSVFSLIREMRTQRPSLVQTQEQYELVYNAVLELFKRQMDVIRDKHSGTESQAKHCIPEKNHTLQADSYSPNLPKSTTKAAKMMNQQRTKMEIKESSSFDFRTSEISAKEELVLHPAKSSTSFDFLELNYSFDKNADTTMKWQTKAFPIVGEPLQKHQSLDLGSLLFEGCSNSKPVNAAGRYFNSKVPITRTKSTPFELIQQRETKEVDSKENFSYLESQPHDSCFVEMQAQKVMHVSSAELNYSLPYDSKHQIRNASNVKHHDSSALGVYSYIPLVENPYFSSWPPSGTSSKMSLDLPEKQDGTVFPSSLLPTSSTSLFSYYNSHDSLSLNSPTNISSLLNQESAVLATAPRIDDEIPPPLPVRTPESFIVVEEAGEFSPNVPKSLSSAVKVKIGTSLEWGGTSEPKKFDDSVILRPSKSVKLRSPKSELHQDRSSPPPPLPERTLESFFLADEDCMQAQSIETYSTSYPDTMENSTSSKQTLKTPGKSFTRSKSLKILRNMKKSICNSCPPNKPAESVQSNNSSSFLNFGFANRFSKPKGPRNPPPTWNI
LYP act: increases human PTPN22 phosphatase activity | recombinant LYP, DiFMUP fluorescence; 0 = plate median, 100 = signal doubled | activation, % at 2 µM | hit rate 0.11% among 96,000 | AID 697;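 active means activation at 2 µM above a set limit, the mean plus 5 SD, cut at about 37% in these data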
Of the large screens only hits and unclear results are named; the others gave an inactive call.

CC1CCCC(NC(=O)COC(=O)Cc2ccsc2)C1C (stereo unspecified)	none
C/C=C(\CS(=O)(=O)c1ccccc1)S(=O)(=O)c1ccccc1	none
Cc1ccccc1-c1nc(CN2CCC(C(=O)NCCCN3CCCC3)CC2)c(C)o1	none
CCn1cc(S(=O)(=O)CC(=O)Nc2ccc(OC)cc2)c2ccccc21	none (no result: EphB4 ephrin blk, sEH activator, sEH inh, LYP inh 2, LYP act)
O=C(Nc1ccc(N2CCN(C(=O)c3ccco3)CC2)cc1)c1cccs1	none
COCCNC(=S)NNC(=O)c1ccco1	PLAP act 2.1
CCCC(=O)Nc1ccc(C(=O)NNC(=O)c2cccs2)cc1	none
O=C(Nc1ccc2oc(-c3ccc(Cl)c(Cl)c3)nc2c1)c1ncn[nH]1	PLAP act 2.6, LYP inh 2 40.3
COC(=O)/C(=C(/F)Sc1cc(C)c(O)c(C)c1)C(F)(F)F	none
COc1ccc(S(=O)(=O)N(CC(=O)N2CCOCC2)Cc2ccccc2)cc1C	PLAP act 2
Cc1ccc(-n2nnnc2SCC(=O)NNC(=O)c2ccco2)cc1C	PLAP act 2.3
CCCC(=O)N(c1ccc(OCC)cc1)C1C=CS(=O)(=O)C1 (stereo unspecified)	none (no result: EphB4 ephrin blk, sEH activator, sEH inh, LYP inh 2, LYP act)
Cc1ccc(NC(=S)NCC2CCCO2)cc1 (stereo unspecified)	none
COc1ccccc1CNc1cc(CSc2ccc(Cl)cc2)nc(C)n1	PLAP act 2
CNC(=O)c1c(NC(=O)c2nc3ccccc3s2)sc2c1CCC2	none
CCN(CC)CCNC(=O)C12CC3CC(CC(C3)C1)C2	none
CCc1ccccc1OCc1nc2ccc(S(=O)(=O)N3CCOCC3)cc2[nH]1	PLAP act 2
CCOc1cc(C(=O)N2CCN(c3ccc(C(C)=O)cc3)CC2)cc(OCC)c1OCC	none
CC(C)(C)C1CCC2(CC1)NC(=S)N(c1ccccc1)N2 (stereo unspecified)	none (no result: PLAP act)
Clc1ccc(-c2nn3c(-c4ccccn4)nnc3s2)c(Cl)c1	none (no result: EphB4 ephrin blk, sEH activator, sEH inh, LYP inh 2, LYP act)
CC(C)CNC(=S)NNC(=O)c1ccco1	none (no result: PLAP act)
COC(=O)c1ccccc1NC(=O)CSc1nc(NC(=O)c2ccccc2)c2c(C)c(C)oc2n1	none
Cc1nn(C(C)C(=O)NNC(=S)Nc2ccc(F)cc2)c(C)c1[N+](=O)[O-] (stereo unspecified)	none (no result: PLAP act)
COc1cc(/C=N\Nc2nc3ccccc3o2)cc(OC)c1OC	none (no result: PLAP act)
COCCOc1nc2c(c(=O)n(C)c(=O)n2C)n1Cc1cccc(OC)c1	none
CCn1c(COc2ccccc2C)nnc1SCC(=O)NC1CCCC1	none
Cc1nc(=O)c(-c2ccccc2)c(C)n1CCCCCC(=O)O	none
Nc1cc(C(=O)O)ccc1N1CCCCCC1	none
CC(=O)Nc1cc(S(=O)(=O)C(F)(F)F)ccc1Cl	none
CN1CCN(S(=O)(=O)c2cccc(S(=O)(=O)c3cccc(S(=O)(=O)N4CCN(C)CC4)c3)c2)CC1	none
O=C(NC(=S)NNC(=O)c1cccs1)c1ccco1	PLAP act 2.2
Cc1c(NC(=O)OC(C)C)sc(=S)n1C	none (no result: PLAP act)
Cc1ccccc1OCc1nc2ccc(S(=O)(=O)N3CCOCC3)cc2[nH]1	none
Cc1noc(C)c1C(=O)OCC(=O)NCCC1=CCCCC1	none
CC(C)(C)C1CCC2(CC1)SCC(=O)N2c1ccccc1 (stereo unspecified)	EphB4 ephrin blk 15.8
O=C(CSCc1ccc(Cl)cc1)N/N=C/c1ccc(Cl)cc1Cl	sEH inh 80.4
Cc1ccc(-c2n[nH]c(=S)n2-c2ccccc2)cc1	none (no result: PLAP act)
COc1ccc(/C=N/Nc2nc3ccccc3o2)cc1O	PLAP act 2.1
COc1cc(/C=N/Nc2nc3ccccc3o2)cc(OC)c1O	PLAP act 2.3
CCOc1ccc(C(=O)N/N=C/c2ccc(-c3ccc(S(=O)(=O)Nc4ncccn4)cc3)o2)cc1	PLAP act 2.1
Cc1ccc2c(c1)nnn2C1CCN(C(=O)C23CC4CC(CC(C4)C2)C3)CC1	none (no result: PLAP act)
N=c1n(CCN2CCCCC2)c2ccccc2n1CC(O)c1ccc(Cl)c(Cl)c1 (stereo unspecified)	PLAP act 2.1
CC(C)CCn1c(SCCN2CCOCC2)nc2c1c(=O)[nH]c(=O)n2C	EphB4 ephrin blk 17.7
Cc1cnn(C(=S)NCC2CCCO2)c1 (stereo unspecified)	PLAP act 2.1 (no result: EphB4 ephrin blk, sEH activator, sEH inh, LYP inh 2, LYP act)
N=c1n(CCN2CCCCC2)c2ccccc2n1CC(O)c1cccc(Br)c1 (stereo unspecified)	PLAP act 2
CC(C)c1ccc(N2C(=O)CC(Sc3nc4ccccc4o3)C2=O)cc1 (stereo unspecified)	LYP inh 2 24.5
CN=C(c1ccco1)n1c(=S)nc(-c2ccco2)n(C)c1=S	PLAP act 2.7 (no result: sEH activator, sEH inh)
CCCC(=O)Nc1ccc(C(=O)NNC(=S)NC(=O)c2cccs2)cc1	PLAP act 2.4
CSc1ncc2c(n1)-c1cc(C)ccc1SC2	none
COC(=O)c1c(NC(=O)c2nc3ccccc3s2)sc2c1CCN(C(C)=O)C2	PLAP act 2.1
Cc1ccccc1-c1nc(CN2CCC(C(=O)NCCCN3CC(C)CC(C)C3)CC2)c(C)o1 (stereo unspecified)	PLAP act 2
Fc1cccc2sc(Nc3nnc(-c4ccccc4)o3)nc12	none (no result: sEH activator, sEH inh, PLAP act)
COc1cccc(CNc2cc(CSc3ccc(Cl)cc3)nc(C)n2)c1	PLAP act 2
COc1cc(C2C(C#N)=C(N)Oc3n[nH]c(C)c32)ccc1OC(=O)c1ccccc1 (stereo unspecified)	none
Cc1ccc(-c2nc3cc(NC(=O)C(C)C)ccc3o2)cc1	PLAP act 2.5
CCOC(=O)c1ccc(NC(=O)CSc2nc(NC(=O)c3ccccc3)c3c(C)c(C)oc3n2)cc1	LYP inh 2 25.3
CC(=O)c1cccc(NC(=O)NC(C)c2ccncc2)c1 (stereo unspecified)	PLAP act 2.2
Cc1nn(-c2ccccc2)c(C)c1/C=N/NC(=O)c1cc(C23CC4CC(CC(C4)C2)C3)[nH]n1	LYP inh 2 37.7
CN1CC(c2ccc(C#N)cc2)C2(COc3ccccc3C2=O)C12C(=O)Nc1ccccc12 (stereo unspecified)	none
Nc1sc2c(c1C(=O)NC1CCS(=O)(=O)C1)CCC2 (stereo unspecified)	PLAP act 2.3
CCCCCc1c(C)nc(Nc2nc(C)c3cc(OC)ccc3n2)[nH]c1=O	PLAP act 2 (no result: sEH activator, sEH inh)
COc1cccc(OC)c1C(=O)NNC(=O)c1cccc(COc2ccc3c(c2)CCC3)c1	PLAP act 2
CCCCNS(=O)(=O)c1ccc2nc(SCC(=O)Nc3sccc3C#N)[nH]c2c1	none
S=c1[nH]nc(Cc2ccccc2)n1Cc1ccco1	PLAP act 2.1
CC1(C)CC(=O)C2=C(C1)N(CC1CCCO1)C(=O)C2(NC(=O)c1cccnc1)C(F)(F)F (stereo unspecified)	none
CCn1c(COc2cccc3ccccc23)nnc1SCC(=O)OC1CCCCC1	PLAP act 2.5
Nc1c(C(=O)NCc2ccco2)c2nc3ccccc3nc2n1CCc1ccccc1F	LYP inh 2 25.1
Cc1sc2ncnc(SCC(=O)NC(=O)NCc3ccco3)c2c1C	none
COC(=O)c1sccc1NC(=O)C12CC3CC(CC(C3)C1)C2	none (no result: PLAP act)
CCc1ccc2nc(Nc3nc(COC)cc(=O)[nH]3)nc(C)c2c1	PLAP act 2.5
Cc1sc2nc(SCC(=O)N(C)C)[nH]c(=O)c2c1C	none
